This is part of a sample that, as a whole, favours compounds with a hit. Of some 83,000 tested, about 20% had one in any assay.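 Interpretation: 100, growth as untreated; towards 0, rising growth inhibition; 0, no net growth; 0 to -100, cell death. Compounds scoring below 10 were considered active.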 Values without a mark were called inactive. Activity calls are given as the source filed them.
The molecules below were run on HL-60(TB) leukemia (assay: NCI-60 one-dose screen, 48 h (100 = growth as untreated, 0 = no growth, -100 = all killed)). Conditions: 10 µM unless noted.

Structure (SMILES)	growth
CCOC(=O)c1cc(C(=O)c2cc(OC)c(OC)c(OC)c2)n2c1ccc1c3cccnc3ccc12	13.3%
Cc1ccc(S(=O)(=O)n2cc(C(=O)C(=O)Nc3ccncc3)c3ccccc32)cc1	16.1%
CC(C)c1ccc(Cn2ccc3c4c(N)nc(NC5CC5)nc4ccc32)cc1	-68.8% (active)
O=C(C(=O)c1ccc2c(c1)OCO2)c1ccc2c(c1)OCO2	62.3%
COc1cc(C2CC(c3ccc(Nc4nc(Nc5ccc(Cl)cc5)nc(Nc5ccc(Cl)cc5)n4)cc3)=NN2C(C)=O)cc(OC)c1OC (stereo not given)	95.2%
O=C(O)c1cn(C2CC2)c2cc(N3CCN(C(=O)C[n+]4cccc5ccccc54)CC3)c(F)cc2c1=O	99.1%
COc1cc(-c2cc(-c3ccc(Nc4nc(Nc5ccccc5)nc(Nc5ccc(Cl)cc5)n4)cc3)nc(N)n2)cc(OC)c1OC	96.8%
O=C(Cn1ccnc1)NC(c1ccccc1)c1ccccc1	96.7%
CCCCS(=O)(=O)Oc1ccc(-c2nc(C)c(C(=O)OCC)s2)cc1C=O	37.7%
COC(=O)CCC1=C(C)C(C)=N/C1=C\c1[nH]c(-c2ccc[nH]2)cc1OC	-21.8% (active)
C[C@@H]1O[C@@H](O[C@@H]2C[C@H](c3ccc4c(c3O)C(=O)C3=C(C4=O)[C@@]4(O)C(=O)C[C@](C)(O)C[C@@]4(O)C=C3)O[C@H](C)[C@H]2O)CC[C@@H]1O[C@H]1C[C@@H](O)[C@H](O)[C@@H](C)O1	99.4%
NC(N)=NS(=O)(=O)c1ccc(NC2=C(I)C(=O)c3ncccc3C2=O)cc1	99.2%
Cc1cc(Nc2ccc(OCc3ccccc3)cc2)nc2cc(O)ccc12	-44.4% (active)
COc1ccc(Cn2nc3c(c2-c2cc(OC)c(OC)c(OC)c2)-c2oncc2CC3)cc1	54.4%
Cc1ccc(-c2cc(-c3ccccc3C)[nH]c(=O)c2C#N)s1	80.4%
O=C(Nc1ccc(CO)cc1)c1ccccc1Nc1ccnc(C(F)(F)F)c1	98.3%
NC(N)=NN=c1c(=O)c2ccccc2c1=O	95.2%
CN1C(=O)C(=Cc2coc3ccc(Br)cc3c2=O)C(=O)N(C)C1=O	111%
O=S(=O)(/N=c1/n(-c2ccccc2)nc2n1CCN2C1=NCCN1)c1ccc(-c2ccccc2)cc1	136%
Cc1cc(C(=O)c2ccccc2)c(C)c2c1[nH]c1ccc(Cl)cc12	1.08% (active)

Structure (SMILES)	growth
COc1cccc(/C=C2\CCc3ccccc3C2=O)c1	63.2%
COc1cccc(Nc2ncnn3ccc(CN4CC[C@@H](N)[C@H](O)C4)c23)c1	73.8%
COc1cc(Cc2cc(-c3ccccc3)nn(Cc3ccccc3)c2=O)cc(OC)c1OC	19.3%
Cc1ccc2nc(NC(=O)CSc3nc(-c4ccccc4)c(C#N)c4nnnn34)sc2c1	99.5%
COc1ccc(/C=N/NC(N)=S)c(OC)n1	93.4%
O=C1Nc2ccccc2/C1=N/N=C/c1ccsc1	99.4%
Cc1c(C2=CCCCC2)c2ccccn2c1C(=O)c1cccc(S(=O)(=O)N2CCOCC2)c1	132%
Cc1ccc(-c2nc(C#N)c(S(=O)(=O)N(C)CCO)o2)cc1	-18.1% (active)
O=[N+]([O-])c1ccc(-c2cc(-c3ccc(Nc4nc(Nc5ccc(Cl)cc5)nc(Nc5ccc(Cl)cc5)n4)cc3)no2)cc1	-63% (active)
CCc1c(Nc2ccc(C)cc2)nc(N)[nH]c1=O	89.6%
CN(C)c1ccc(/C=N/N=C(\C#N)[S][Sn]([Cl])([c]2ccccc2)[c]2ccccc2)cc1	0.861% (active)
O=c1[nH]c(CN2CCN(c3cccc(Cl)c3)CC2)nc2cc(Cl)ccc12	116%
Cc1[nH]n(-c2ccccc2)c2nc3nncc3c(-c3ccc(Cl)cc3)c12	110%
FC(F)(F)c1[nH]ncc1-c1nc2c(N3CCCCC3)cc3[nH]ncc3c2c2c1CCCC2	-1.46% (active)
COc1ccc2c(c1)[n+](=O)c(C(=O)/C=C/c1cc(OC)c(OC)c(OC)c1)c(C)n2[O-]	42.6%
CCCC(=O)OCC(COC(=O)CCC)OC(=O)CCC	100%
CC(=O)O[C@H]1[C@H](CC#CC#CC[C@@H]2C[C@]3(C)[C@H]4CC=C5[C@H]6[C@@H](C)[C@H](C)CC[C@]6(C(=O)NCCN(CCN)CCN)CC[C@@]5(C)[C@]4(C)CC[C@H]3C(C)(C)[C@H]2OC(C)=O)C[C@]2(C)[C@H]3CC=C4[C@H]5[C@@H](C)[C@H](C)CC[C@]5(C(=O)NCCN(CCN)CCN)CC[C@@]4(C)[C@]3(C)CC[C@H]2C1(C)C	34.2%
CN(C)Cc1cc(C(C)(C)C)cc(Br)c1O	123%
CC1=C/C(=C(\c2cc(C)c(O)c(C(=O)O)c2)c2c(Cl)cccc2Cl)C=C(C(=O)O)C1=O	106%
C=C1CCC2C3(C)COC(c4ccccc4Br)OC3CCC2(C)C1C/C=C1/C(=O)OCC1OC(C)=O (stereo not given)	-48.7% (active)
